Unmarked numbers belong to inactive results. Inconclusive results are not listed. Where a call stands in place of a potency, no number is given. The source holds several records for some structures; these can differ, active in one and inactive in another. Active and inactive are the calls of the source. Unless noted, calls follow the shape of the dose curve; as a rule, active = well fitted curve in the direction sought with a large enough effect; inconclusive = small, poorly fitted or top-dose-only effect, or another doubt; inactive = no such curve, though single readings can be large; an effect the other way counts as inactive or inconclusive.
Columns and labels:
[1] = system: Zika virus NS2B-NS3 protease; assay: Primary screen GU AMC qHTS for Zika virus inhibitors (AID 1347154); also: nearly all actives have a fitted effect of over 70% in size
In short: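 Unlinked Zika NS2B hydrophilic domain/NS3 protease domain noncovalent complex (25 nM final) in 10 mM Tris-HCl pH 8.0, 0.01% Tween 20, with AMC peptide substrate. Fluorescence (ex 340, em 450 nm) change over 15 min, room temperature; percent inhibition fitted to 4-parameter Hill equation.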

[2] = Primary qHTS for small molecule stabilizers of the endoplasmic reticulum resident proteome: Secreted ER Calcium Modulated Protein (SERCaMP) assay (AID 1508630); also: potency is read from the fitted curve at half-maximal effect
In short: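 GLuc-SERCaMP-expressing SH-SY5Y cells, pretreated 16 h with compound, are challenged with thapsigargin to empty ER calcium stores; after 4 h, coelenterazine is added directly to the medium and luminescence is imaged.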

[3] = target: DNA repair nuclease/redox regulator APEX1 (Homo sapiens) (UniProt P27695); assay: qHTS Validation Assay for Inhibitors of the Human Apurinic/apyrimidinic Endonuclease 1 (APE1) (AID 1705;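 also: TAMRA fluorescence gain over two minutes as APE1 cuts a quenched THF abasic duplex; series mostly up to about 57 µM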)
DNA repair nuclease/redox regulator APEX1 (Homo sapiens), sequence (P27695 whole entry, looked up): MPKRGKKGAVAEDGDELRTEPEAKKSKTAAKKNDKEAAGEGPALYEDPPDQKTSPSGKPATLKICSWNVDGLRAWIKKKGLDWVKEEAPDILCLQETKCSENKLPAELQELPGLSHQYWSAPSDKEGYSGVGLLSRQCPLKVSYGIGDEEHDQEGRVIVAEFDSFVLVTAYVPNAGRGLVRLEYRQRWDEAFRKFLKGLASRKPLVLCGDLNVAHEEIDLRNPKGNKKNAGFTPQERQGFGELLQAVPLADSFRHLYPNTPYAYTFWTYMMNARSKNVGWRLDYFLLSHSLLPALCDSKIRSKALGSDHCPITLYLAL
In short: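 Substrate: 50 nM final fluorophore/quencher THF-abasic duplex. Enzyme preincubated with compounds 15 min, RT. Progress derived from fluorescence difference, third minus first kinetic read.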

[4] = qHTS for differential inhibitors of proliferation of Plasmodium falciparum line 7G8 (AID 1815);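 also: parasite growth measured after three days of incubation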
[5] = qHTS for differential inhibitors of proliferation of Plasmodium falciparum line GB4 (AID 1816); settings: Potency: Plasmodium falciparum GB4 proliferation inhibition;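 also: parasite growth measured after 72 h incubation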
[6] = qHTS for differential inhibitors of proliferation of Plasmodium falciparum line 3D7 (AID 1876);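 also: parasite growth measured after three days of culture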
[7] = qHTS for differential inhibitors of proliferation of Plasmodium falciparum line Dd2 (AID 1882); settings: Potency: Plasmodium falciparum Dd2 proliferation inhibition;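 also: series mostly up to about 29 µM; compound exposure of 72 h on infected erythrocytes; nearly all actives have a fitted effect of over 65% in size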
In short: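 SYBR Green I DNA fluorescence read-out, ex 485/em 535 nm. Signals were normalized to 0.29 uM artemisinin and DMSO wells, then corrected using vehicle-only plates flanking each stack. Parasite growth ran 72 h in erythrocytes before lysis.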

[8] = qHTS for differential inhibitors of proliferation of Plasmodium falciparum line W2 (AID 1883); settings: Potency: Plasmodium falciparum W2 proliferation inhibition;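 also: parasites grown with compound for 72 h before lysis and staining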
[9] = qHTS for differential inhibitors of proliferation of Plasmodium falciparum line HB3 (AID 1886); settings: Potency: Plasmodium falciparum HB3 proliferation inhibition;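 also: parasites grown with compound for 72 h before SYBR Green readout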
[10] = target: ATP-dependent DNA helicase Q1 (Homo sapiens) (UniProt P46063); assay: qHTS Validation Assay for Inhibitors of RecQ-Like Dna Helicase 1 (RECQ1) (AID 2353)
ATP-dependent DNA helicase Q1 (Homo sapiens), sequence (P46063 whole entry, looked up): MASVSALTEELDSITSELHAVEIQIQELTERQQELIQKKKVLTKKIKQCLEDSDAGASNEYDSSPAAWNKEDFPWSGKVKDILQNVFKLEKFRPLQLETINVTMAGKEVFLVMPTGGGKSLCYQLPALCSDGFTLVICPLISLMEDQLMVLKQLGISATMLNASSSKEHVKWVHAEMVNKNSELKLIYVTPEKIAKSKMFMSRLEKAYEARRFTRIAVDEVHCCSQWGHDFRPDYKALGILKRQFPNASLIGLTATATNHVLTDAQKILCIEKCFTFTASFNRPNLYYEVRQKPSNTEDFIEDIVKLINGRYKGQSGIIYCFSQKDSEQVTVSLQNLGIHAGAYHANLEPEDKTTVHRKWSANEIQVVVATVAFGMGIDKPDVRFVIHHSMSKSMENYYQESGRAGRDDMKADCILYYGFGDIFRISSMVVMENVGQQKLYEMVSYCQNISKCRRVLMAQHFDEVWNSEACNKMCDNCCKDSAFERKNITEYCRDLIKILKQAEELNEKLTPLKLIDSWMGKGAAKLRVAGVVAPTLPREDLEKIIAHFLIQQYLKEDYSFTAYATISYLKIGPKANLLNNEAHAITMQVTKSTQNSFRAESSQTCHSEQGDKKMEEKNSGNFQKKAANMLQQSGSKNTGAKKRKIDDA
In short: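 50 nM RECQ1T1 preincubated 15 min with compound in Tris pH 8.0 buffer with MgCl2, DTT, Tween-20 and 2.5 ug/ml poly(dI-dC); started with 200 nM TAMRA/BHQ-2 forked duplex and 2 mM ATP. Unwinding read as fluorescence (525/598 nm), two reads 2 h apart.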

[11] = Quantitative high throughput screen for delayed death inhibitors of the malarial parasite plastid, 96 hour incubation (AID 488745); also: series mostly up to about 29 µM; nearly all actives have a fitted effect of over 70% in size
In short: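 P. falciparum carrying an integrated firefly luciferase reporter, grown in erythrocytes (2% hematocrit, 0.1% parasitemia final) in RPMI 1640/0.5% Albumax, was exposed to compound for 96 h (two generations) at 37 C, 5% CO2. Luminescence decrease indicated growth inhibition.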

[12] = Quantitative high throughput screen for delayed death inhibitors of the malarial parasite plastid, 48 hour incubation (AID 488752); also: nearly all actives have a fitted effect of over 65% in size
In short: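 Erythrocytes infected with P. falciparum carrying an integrated firefly luciferase reporter (2% hematocrit, 0.1% parasitemia final) were exposed to compounds in RPMI 1640/0.5% Albumax for 48 h at 37 C, 5% CO2. Growth inhibition was scored as reduced luminescence.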

[13] = target: M-phase phosphoprotein 8 (Homo sapiens) (UniProt Q99549); assay: qHTS Validation Assay for Inhibitors for MPP8 Chromodomain Interactions with Methylated Histone Tails (AID 488949);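 also: 50 nM MPP8 with 50 nM peptide preformed then compounds added for 30 min; AlphaScreen signal from MPP8 chromodomain bound to biotinylated H3K9me3 peptide; top concentration of the series differs between compounds; nearly all actives have a fitted effect of over 55% in size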
M-phase phosphoprotein 8 (Homo sapiens), sequence (Q99549 whole entry, looked up): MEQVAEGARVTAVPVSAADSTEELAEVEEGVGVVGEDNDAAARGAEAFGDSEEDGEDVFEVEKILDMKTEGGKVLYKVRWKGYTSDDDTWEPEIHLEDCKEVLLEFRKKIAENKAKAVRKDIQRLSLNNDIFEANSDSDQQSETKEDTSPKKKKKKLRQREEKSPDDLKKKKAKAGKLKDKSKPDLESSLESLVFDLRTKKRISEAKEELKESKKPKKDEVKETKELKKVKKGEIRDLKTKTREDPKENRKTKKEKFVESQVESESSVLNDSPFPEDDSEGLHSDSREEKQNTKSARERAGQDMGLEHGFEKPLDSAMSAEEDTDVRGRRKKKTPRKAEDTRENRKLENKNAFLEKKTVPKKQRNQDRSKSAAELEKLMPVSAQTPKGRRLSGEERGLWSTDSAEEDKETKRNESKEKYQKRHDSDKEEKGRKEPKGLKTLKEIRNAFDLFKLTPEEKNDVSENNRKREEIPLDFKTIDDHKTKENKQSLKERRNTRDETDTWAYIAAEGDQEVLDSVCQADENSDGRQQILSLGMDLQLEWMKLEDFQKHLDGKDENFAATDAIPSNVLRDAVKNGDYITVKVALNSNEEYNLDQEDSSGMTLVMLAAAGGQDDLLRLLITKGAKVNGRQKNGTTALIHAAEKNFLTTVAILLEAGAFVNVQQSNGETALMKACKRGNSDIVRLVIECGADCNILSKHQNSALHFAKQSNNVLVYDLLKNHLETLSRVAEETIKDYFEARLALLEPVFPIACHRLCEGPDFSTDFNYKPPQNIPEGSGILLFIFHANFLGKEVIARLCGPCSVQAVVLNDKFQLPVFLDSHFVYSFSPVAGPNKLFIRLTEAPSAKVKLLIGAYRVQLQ
In short: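 Chemiluminescent proximity assay: histidine-tag capture via nickel acceptor beads, biotin peptide via streptavidin donor beads. Protein and peptide each at 50 nM, pH 7.4, with 30 min incubations at room temperature for complex formation, compound exposure and bead binding.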

[14] = target: Transient receptor potential cation channel subfamily V member 1 (Homo sapiens) (UniProt Q8NER1); assay: HTS Assay for Compounds that Act as Enhancers of the Vanilloid Receptor 1 (AID 488979)
Transient receptor potential cation channel subfamily V member 1 (Homo sapiens), sequence (Q8NER1 whole entry, looked up): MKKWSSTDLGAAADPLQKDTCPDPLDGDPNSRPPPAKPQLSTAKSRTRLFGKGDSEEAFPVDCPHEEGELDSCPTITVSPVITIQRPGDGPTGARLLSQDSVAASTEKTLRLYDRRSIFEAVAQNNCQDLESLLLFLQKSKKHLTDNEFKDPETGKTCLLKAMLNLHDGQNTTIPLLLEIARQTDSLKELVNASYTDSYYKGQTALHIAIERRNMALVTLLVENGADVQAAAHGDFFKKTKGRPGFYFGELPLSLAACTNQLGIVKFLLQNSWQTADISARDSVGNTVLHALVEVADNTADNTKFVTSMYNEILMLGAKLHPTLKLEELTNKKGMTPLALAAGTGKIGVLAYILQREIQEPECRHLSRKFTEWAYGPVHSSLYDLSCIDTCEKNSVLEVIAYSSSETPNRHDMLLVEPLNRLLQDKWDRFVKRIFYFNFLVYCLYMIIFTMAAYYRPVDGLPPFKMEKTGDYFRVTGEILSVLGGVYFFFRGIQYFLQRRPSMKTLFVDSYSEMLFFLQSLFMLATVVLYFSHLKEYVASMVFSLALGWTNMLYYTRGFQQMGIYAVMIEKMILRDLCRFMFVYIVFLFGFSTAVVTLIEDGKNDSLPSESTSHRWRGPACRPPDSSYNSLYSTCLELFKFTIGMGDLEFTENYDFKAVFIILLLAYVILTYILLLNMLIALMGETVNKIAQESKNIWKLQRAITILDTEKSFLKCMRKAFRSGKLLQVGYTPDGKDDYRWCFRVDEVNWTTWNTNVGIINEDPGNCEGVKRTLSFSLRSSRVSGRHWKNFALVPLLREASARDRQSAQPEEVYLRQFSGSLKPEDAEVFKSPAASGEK
In short: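 TRPV1-expressing cells loaded with Fluo-8 calcium dye; compounds added and calcium influx read kinetically for 3 min (agonist phase), then capsaicin at EC20 added and read 2 min more for enhancement. Fluorescence ex 480/em 520 nm.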

[15] = target: Thyrotropin receptor (Homo sapiens) (UniProt P16473); assay: qHTS Assay for Antagonists of the Thyroid Stimulating Hormone Receptor (AID 488980); also: series mostly up to about 58 µM
Thyrotropin receptor (Homo sapiens), sequence (P16473 whole entry, looked up): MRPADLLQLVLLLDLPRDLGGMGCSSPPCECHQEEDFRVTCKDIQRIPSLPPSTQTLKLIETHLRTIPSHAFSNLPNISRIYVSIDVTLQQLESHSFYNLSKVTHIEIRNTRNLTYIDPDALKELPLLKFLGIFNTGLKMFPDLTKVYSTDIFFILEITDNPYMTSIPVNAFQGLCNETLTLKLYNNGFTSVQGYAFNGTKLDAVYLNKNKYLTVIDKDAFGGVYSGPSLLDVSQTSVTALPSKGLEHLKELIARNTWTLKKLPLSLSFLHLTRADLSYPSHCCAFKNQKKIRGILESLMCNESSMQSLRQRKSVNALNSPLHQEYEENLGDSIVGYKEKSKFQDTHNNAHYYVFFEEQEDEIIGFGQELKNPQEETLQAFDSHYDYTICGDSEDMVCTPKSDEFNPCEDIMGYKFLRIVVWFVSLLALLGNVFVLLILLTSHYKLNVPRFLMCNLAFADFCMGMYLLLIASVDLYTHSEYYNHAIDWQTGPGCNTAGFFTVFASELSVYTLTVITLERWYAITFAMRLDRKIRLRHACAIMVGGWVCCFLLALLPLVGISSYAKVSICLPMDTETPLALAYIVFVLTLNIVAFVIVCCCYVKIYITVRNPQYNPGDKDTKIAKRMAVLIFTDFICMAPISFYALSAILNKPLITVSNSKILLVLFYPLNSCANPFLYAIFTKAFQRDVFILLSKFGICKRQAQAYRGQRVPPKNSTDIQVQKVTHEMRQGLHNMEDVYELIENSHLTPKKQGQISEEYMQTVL
In short: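 Inhibition of TSH-stimulated cAMP accumulation was quantified by homogeneous time-resolved FRET in TSHR-transfected HEK293 cells. Agonist: TSH, 4 nM final (EC80).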

[16] = target: Thyrotropin-releasing hormone receptor (Homo sapiens) (UniProt P34981); assay: qHTS for Small Molecule Agonists and Allosteric Enhancers of Human TRH Receptor: Validation Screen for Agonists (AID 493127;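 active = calcium activation more than 3 SD above the typical response in the agonist read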;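 also: intracellular calcium rise by fluo-8 fluorescence before TRH EC20 addition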); settings: TRH receptor agonist cell assay; at 2 µM; stronger effect = higher value
Thyrotropin-releasing hormone receptor (Homo sapiens), sequence (P34981 whole entry, looked up): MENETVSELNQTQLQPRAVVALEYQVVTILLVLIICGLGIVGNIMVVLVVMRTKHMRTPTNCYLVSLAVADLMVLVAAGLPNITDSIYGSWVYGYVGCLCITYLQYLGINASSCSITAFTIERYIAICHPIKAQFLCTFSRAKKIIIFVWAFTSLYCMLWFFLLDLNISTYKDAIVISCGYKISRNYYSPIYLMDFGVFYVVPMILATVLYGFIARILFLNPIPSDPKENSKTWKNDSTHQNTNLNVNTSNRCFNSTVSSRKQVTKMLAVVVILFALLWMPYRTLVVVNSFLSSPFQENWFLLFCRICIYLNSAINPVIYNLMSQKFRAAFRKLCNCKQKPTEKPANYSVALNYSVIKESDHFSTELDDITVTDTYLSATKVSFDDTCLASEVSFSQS
In short: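 TRHR-expressing cells were plated overnight in serum-containing medium, then loaded with fluo-8 calcium dye at room temperature for 30 min–1.5 h. After a 10 s baseline, compound was pin-transferred and calcium fluorescence (ex 480/em 530) read kinetically for agonist response.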

[17] = target: Galactokinase (Homo sapiens) (UniProt P51570); assay: qHTS Validation Assay for Inhibitors of Human Galactokinase (GALK) (AID 493189)
Galactokinase (Homo sapiens), sequence (P51570 whole entry, looked up): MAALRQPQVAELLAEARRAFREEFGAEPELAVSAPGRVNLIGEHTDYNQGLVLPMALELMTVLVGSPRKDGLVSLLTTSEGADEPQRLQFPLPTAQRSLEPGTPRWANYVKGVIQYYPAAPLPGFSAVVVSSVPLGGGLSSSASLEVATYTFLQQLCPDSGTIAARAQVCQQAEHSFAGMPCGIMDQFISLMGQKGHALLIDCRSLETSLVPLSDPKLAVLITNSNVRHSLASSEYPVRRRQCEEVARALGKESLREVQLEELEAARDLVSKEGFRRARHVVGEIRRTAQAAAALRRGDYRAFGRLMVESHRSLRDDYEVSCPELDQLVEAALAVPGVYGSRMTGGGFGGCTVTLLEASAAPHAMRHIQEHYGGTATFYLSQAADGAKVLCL
In short: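 Enzyme activity is inferred from ATP consumption: human GALK phosphorylates galactose (100 uM) using 35 uM ATP for 1 h at room temperature, and luciferase-based Kinase-Glo Plus reports unconsumed ATP.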

[18] = Validation screen for small molecules that induce DNA re-replication in SW480 colon adenocarcinoma cells (AID 504364)
In short: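 SW480 cells seeded at 250 per well were exposed to compound or DMSO for 48 hr at 37 C, 5% CO2, then stained with Hoechst for 40 min. DNA content per nucleus was imaged (405 nm ex, 500-530 nm em).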

| SMILES | Potency [1] | Potency [2] | Potency [3] | Potency [4] | Potency [5] | Potency [6] | Potency [7] | Potency [8] | Potency [9] | Potency [10] | Potency [11] | Potency [12] | Potency [13] | outcome [14] | outcome [15] | activation [16] | outcome [17] | outcome [18] | activity change, negative = inhibition [2] |
| --- | --- | --- | --- | --- | --- | --- | --- | --- | --- | --- | --- | --- | --- | --- | --- | --- | --- | --- | --- |
| CC(C)c1ccc2c(c1)CC[C@H]1[C@](C)(CN)CCC[C@]21C | inactive | inactive |  |  |  |  |  |  |  |  |  |  |  |  |  |  |  |  |  |
| CCCCCCCCCCCCC/C=C/[C@@H](O)[C@@H](N)CO | inactive | 1.12 µM (active) | inactive | inactive | inactive | inactive | inactive | inactive | inactive | inactive | inactive | inactive | inactive | inactive | inactive | 0.312% | inactive | inactive | -29.5% [at 3.88 µM] |
